Experimental findings from PMC5700166 are described below.

Holding throughout (experiment): protein-binding microarray (PBM); PBM: ~300 nM protein, 6 mM HEPES pH 7.8, 80 mM KCl, 0.5 mM EDTA, 0.5 mM EGTA, 6% glycerol, 35 ng/ul poly-dIdC, 1% milk, 1 h, room temperature; Ap Aiptasia and Nv Nematostella (sea anemones) / Co Capsaspora / Aq Amphimedon (sponge) / Dm Drosophila / Hu human; RHD is the Rel homology domain; high values mean tight binding
Conditions in all cases: dsDNA, one strand shown

In one assay the target is T1, GST-Ap-NF-kB RHD (Exaiptasia pallida (Aiptasia), UniProt A0A913YAJ5 2-422).
T1 sequence: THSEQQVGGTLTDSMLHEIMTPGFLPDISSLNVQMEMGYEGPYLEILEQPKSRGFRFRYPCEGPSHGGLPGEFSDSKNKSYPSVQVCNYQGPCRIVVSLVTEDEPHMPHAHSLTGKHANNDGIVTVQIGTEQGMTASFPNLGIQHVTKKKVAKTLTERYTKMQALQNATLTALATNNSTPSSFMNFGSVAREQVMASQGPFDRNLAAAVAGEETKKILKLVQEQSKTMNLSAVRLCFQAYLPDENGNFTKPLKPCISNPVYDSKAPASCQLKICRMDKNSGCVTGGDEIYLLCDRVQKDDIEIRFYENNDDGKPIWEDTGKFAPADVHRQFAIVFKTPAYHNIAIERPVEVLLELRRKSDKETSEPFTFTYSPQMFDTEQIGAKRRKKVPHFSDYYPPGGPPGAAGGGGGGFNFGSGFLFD

The target of assay [1] is T2, GST-Nv-NF-kB (Cys allele) (Nematostella vectensis, UniProt E5G601 2-411).
T2 sequence: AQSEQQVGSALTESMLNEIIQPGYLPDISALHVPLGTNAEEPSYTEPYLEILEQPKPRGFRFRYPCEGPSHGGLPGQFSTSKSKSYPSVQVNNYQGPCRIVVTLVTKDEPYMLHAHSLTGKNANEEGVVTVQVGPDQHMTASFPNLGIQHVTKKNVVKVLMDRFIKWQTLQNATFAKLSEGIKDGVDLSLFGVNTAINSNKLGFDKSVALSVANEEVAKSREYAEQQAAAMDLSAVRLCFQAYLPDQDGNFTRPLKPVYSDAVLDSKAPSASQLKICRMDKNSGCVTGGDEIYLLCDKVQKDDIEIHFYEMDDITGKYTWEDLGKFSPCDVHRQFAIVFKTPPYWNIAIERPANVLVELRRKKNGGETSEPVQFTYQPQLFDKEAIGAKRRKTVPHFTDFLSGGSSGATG

In assay [2] the target is T3, GST-Nv-NF-kB (Ser allele) (Nematostella vectensis, UniProt A7UNT2 2-411).
T3 sequence: T2 sequence with Q21R, C66S, S207N, E215Q, V217A, E225K, A268E, D399E

In the next assay the target is T4, GST-Co-NF-kB (Capsaspora owczarzaki, UniProt F1ARL5 200-546).
T4 sequence: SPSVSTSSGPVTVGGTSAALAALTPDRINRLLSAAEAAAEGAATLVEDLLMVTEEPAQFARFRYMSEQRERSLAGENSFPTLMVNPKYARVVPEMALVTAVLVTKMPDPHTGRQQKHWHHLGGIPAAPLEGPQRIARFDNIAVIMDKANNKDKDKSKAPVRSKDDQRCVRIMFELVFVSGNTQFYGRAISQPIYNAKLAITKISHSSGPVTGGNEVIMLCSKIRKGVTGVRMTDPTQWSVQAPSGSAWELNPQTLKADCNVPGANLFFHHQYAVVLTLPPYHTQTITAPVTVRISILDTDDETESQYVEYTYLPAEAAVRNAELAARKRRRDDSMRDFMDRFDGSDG

The target in another assay is T5, GST-Dm-Relish (Drosophila melanogaster, UniProt Q94527 99-473).
T5 sequence: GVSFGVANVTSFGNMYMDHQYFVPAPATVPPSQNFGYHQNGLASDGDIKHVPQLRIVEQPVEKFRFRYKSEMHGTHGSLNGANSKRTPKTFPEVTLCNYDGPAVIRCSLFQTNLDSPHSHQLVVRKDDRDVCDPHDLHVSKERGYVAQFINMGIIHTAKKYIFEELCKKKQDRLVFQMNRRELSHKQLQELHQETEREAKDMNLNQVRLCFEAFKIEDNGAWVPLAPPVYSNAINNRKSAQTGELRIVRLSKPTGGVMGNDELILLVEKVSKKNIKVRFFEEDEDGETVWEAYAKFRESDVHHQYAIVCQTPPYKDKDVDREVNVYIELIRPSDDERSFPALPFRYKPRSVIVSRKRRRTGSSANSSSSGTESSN

The target of a further assay is T6, GST-Aq-NF-kB (Amphimedon queenslandica, UniProt A9Y5G7 2-389).
T6 sequence: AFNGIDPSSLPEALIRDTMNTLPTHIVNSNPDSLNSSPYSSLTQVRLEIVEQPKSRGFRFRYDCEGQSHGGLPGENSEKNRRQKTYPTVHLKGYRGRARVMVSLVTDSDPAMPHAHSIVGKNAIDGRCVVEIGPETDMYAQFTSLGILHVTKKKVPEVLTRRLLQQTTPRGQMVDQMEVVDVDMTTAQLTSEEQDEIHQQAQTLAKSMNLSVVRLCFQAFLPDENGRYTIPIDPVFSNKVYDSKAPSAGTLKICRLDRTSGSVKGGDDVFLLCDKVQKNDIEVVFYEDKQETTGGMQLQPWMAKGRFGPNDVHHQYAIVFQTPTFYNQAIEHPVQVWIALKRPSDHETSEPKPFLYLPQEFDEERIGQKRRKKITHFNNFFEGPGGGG

The target of a further assay is GST-Hu-p50 (Homo sapiens, UniProt P19838 7-356).

Residue numbers refer to the chain shown, from its start.

GST-Hu-p50, sequence (P19838 7-356): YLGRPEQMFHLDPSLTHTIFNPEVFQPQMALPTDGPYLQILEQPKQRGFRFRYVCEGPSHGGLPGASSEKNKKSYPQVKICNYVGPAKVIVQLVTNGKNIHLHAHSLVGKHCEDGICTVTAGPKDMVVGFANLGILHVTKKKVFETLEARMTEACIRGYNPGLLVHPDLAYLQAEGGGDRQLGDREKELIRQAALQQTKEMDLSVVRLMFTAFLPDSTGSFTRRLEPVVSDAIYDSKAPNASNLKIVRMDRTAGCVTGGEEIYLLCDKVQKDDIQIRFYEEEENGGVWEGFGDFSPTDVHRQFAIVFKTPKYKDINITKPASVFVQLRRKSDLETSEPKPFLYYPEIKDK

Take “CCGATTAACATCACGGGGTTTCCTGATGTTAATCGGGTCTTGATTCGCTTGACGCTGCTG”: the binding signal was 6.06 z-score with GST-Ap-NF-kB RHD; 4.79 z-score in assay [1]; 2.69 z-score in assay [2]; 2.61 z-score in the assay with GST-Co-NF-kB; 7.75 z-score in the assay with GST-Dm-Relish; 5.93 z-score with GST-Aq-NF-kB. This sequence also came in with a binding signal in the assay with GST-Hu-p50 of 4.42 z-score.

Turning to “CCGATTAACATCAGGGAAAAATATGATGTTAATCGGGTCTTGATTCGCTTGACGCTGCTG”, the binding signal in the assay with GST-Ap-NF-kB RHD is 3.68 z-score; in assay [1] it was 5.51 z-score; in assay [2], 7.16 z-score; in the assay with GST-Co-NF-kB, 5.79 z-score; with GST-Dm-Relish it was 2.03 z-score; with GST-Aq-NF-kB it was 5.19 z-score. Besides, the binding signal with GST-Hu-p50 was determined as 4.2 z-score.

Turning to “CCGATTAACATCACGGCATTCCCTGATGTTAATCGGGTCTTGATTCGCTTGACGCTGCTG”, the binding signal with GST-Ap-NF-kB RHD stood at 2 z-score; in assay [1], 2.64 z-score; in assay [2] it was 2.35 z-score; with GST-Co-NF-kB, 1.73 z-score; in the assay with GST-Dm-Relish, 2.31 z-score; with GST-Aq-NF-kB, 3.81 z-score. The binding signal in the assay with GST-Hu-p50 was 1.4 z-score.

In the case of “CCGATTAACATCAAAAACTCCCTTGATGTTAATCGGGTCTTGATTCGCTTGACGCTGCTG”, the binding signal in the assay with GST-Ap-NF-kB RHD worked out at 5.39 z-score; in assay [1] it was 7.94 z-score; in assay [2], 7 z-score; with GST-Co-NF-kB it was 1.96 z-score; with GST-Dm-Relish it was 6.3 z-score; with GST-Aq-NF-kB, 7.5 z-score. Also, in the assay with GST-Hu-p50, the binding signal came out at 5.92 z-score.

In the case of “CCGATTAACATCAGGGGGAAAACTGATGTTAATCGGGTCTTGATTCGCTTGACGCTGCTG”, the binding signal in the assay with GST-Ap-NF-kB RHD came to 8.4 z-score; in assay [1], 8.08 z-score; in assay [2], 9.8 z-score; in the assay with GST-Co-NF-kB, 11.7 z-score; with GST-Dm-Relish it was 7.59 z-score; with GST-Aq-NF-kB it was 7.21 z-score. The same sequence displayed a binding signal with GST-Hu-p50 of 7.47 z-score.

For “CCGATTAACATCAAATTCCCAATTGATGTTAATCGGGTCTTGATTCGCTTGACGCTGCTG”, the binding signal with GST-Ap-NF-kB RHD came to 1.09 z-score; in assay [1], 3.19 z-score; in assay [2], 3.78 z-score; in the assay with GST-Co-NF-kB it was 2.62 z-score; with GST-Dm-Relish, 3.56 z-score; in the assay with GST-Aq-NF-kB it was 2.06 z-score. Moreover, in the assay with GST-Hu-p50, the binding signal is 2.67 z-score.

As to “CCGATTAACATCAGGGGAAGATATGATGTTAATCGGGTCTTGATTCGCTTGACGCTGCTG”, the binding signal in the assay with GST-Ap-NF-kB RHD turned out to be 6.06 z-score; in assay [1] it was 6.63 z-score; in assay [2], 7.91 z-score; with GST-Co-NF-kB it was 8.77 z-score; with GST-Dm-Relish it was 4.01 z-score; in the assay with GST-Aq-NF-kB, 6.09 z-score. Besides, the binding signal in the assay with GST-Hu-p50 is 5.33 z-score.

For “CCGATTAACATCATGGGGGGTAATGATGTTAATCGGGTCTTGATTCGCTTGACGCTGCTG”, the binding signal was found to be 3.64 z-score with GST-Ap-NF-kB RHD; 3.18 z-score in assay [1]; 2.78 z-score in assay [2]; 5.06 z-score with GST-Co-NF-kB; 2.79 z-score with GST-Dm-Relish; 3.56 z-score with GST-Aq-NF-kB. Further, in the assay with GST-Hu-p50, the binding signal turned out to be 3.21 z-score.

Consider “CCGATTAACATCAAAGTCCCCCCTGATGTTAATCGGGTCTTGATTCGCTTGACGCTGCTG”, for which the binding signal amounted to 7.56 z-score in the assay with GST-Ap-NF-kB RHD; 6.37 z-score in assay [1]; 5.95 z-score in assay [2]; 9.05 z-score with GST-Co-NF-kB; 7.85 z-score with GST-Dm-Relish; 6.3 z-score with GST-Aq-NF-kB. In the assay with GST-Hu-p50, the binding signal was found to be 5.64 z-score.

Take “CCGATTAACATCAAAAAATCCCGTGATGTTAATCGGGTCTTGATTCGCTTGACGCTGCTG”: the binding signal with GST-Ap-NF-kB RHD stood at 5.57 z-score; in assay [1], 6.22 z-score; in assay [2], 5.2 z-score; with GST-Co-NF-kB, 2.99 z-score; in the assay with GST-Dm-Relish, 8.31 z-score; with GST-Aq-NF-kB it was 6.71 z-score. The binding signal with GST-Hu-p50 is 4.97 z-score.

For the sequence “CCGATTAACATCAAATATCCCCATGATGTTAATCGGGTCTTGATTCGCTTGACGCTGCTG”, the binding signal with GST-Ap-NF-kB RHD amounted to 6.82 z-score; in assay [1], 6.83 z-score; in assay [2], 7.36 z-score; with GST-Co-NF-kB it was 4.59 z-score; with GST-Dm-Relish it was 4.81 z-score; with GST-Aq-NF-kB, 4.67 z-score. Further, in the assay with GST-Hu-p50, the binding signal is 5.18 z-score.

For the sequence “CCGATTAACATCAAGGGAAATTCTGATGTTAATCGGGTCTTGATTCGCTTGACGCTGCTG”, the binding signal with GST-Ap-NF-kB RHD is 5.74 z-score; in assay [1] it was 8.12 z-score; in assay [2] it was 7.46 z-score; with GST-Co-NF-kB it was 4.57 z-score; in the assay with GST-Dm-Relish, 3.68 z-score; with GST-Aq-NF-kB it was 6.88 z-score. For the same sequence, in the assay with GST-Hu-p50, the binding signal was 5.4 z-score.
